The results in this text go back to PubChem BioAssay (NCI).

Molecules are shown by their SMILES. This is part of a sample that, as a whole, favours compounds with a hit. Of some 83,000 tested, about 20% had one in any assay.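 Values shown are percent growth following 48 h exposure of cells in 96-well plates to a single concentration of compound; below 10 was considered active.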 A number with no mark means an inactive call. Calls of active or inactive are those of the source.

Some test systems named below: NCI-H23 lung; NCI-H226 lung; NCI-H322M lung; HOP-62 NSCLC; NCI-H460 lung; HOP-92 NSCLC; NCI-H522 lung; A549/ATCC NSCLC; 786-0 renal; COLO 205 colon; DU-145 prostate; K-562 leukemia; MALME-3M melanoma; MDA-MB-231 breast; RXF 393 renal; SF-268 CNS; SF-295 CNS; SF-539 CNS; UACC-257 melanoma; M14 melanoma.
What all share (experiment): NCI-60 one-dose screen, 48 h (100 = growth as untreated, 0 = no growth, -100 = all killed)
What all share (conditions): 10 µM unless noted

`C#C[C@]1(O)CC[C@H]2[C@@H]3CC=C4c5sc(Nc6cc(C)cc(C)c6)nc5CC[C@]4(C)[C@H]3CC[C@@]21C`: the growth in the test with NCI-H23 lung is 14.8%; in the test with NCI-H226 lung it was 38.6%; in the test with NCI-H322M lung, 40.9%; with HOP-62 NSCLC it was 20.5%; in the test with NCI-H460 lung, 12.2%; with HOP-92 NSCLC it was 31.4%. Moreover, the growth with NCI-H522 lung was 42.7%; with A549/ATCC NSCLC it was 21.1%; with 786-0 renal it was -31.2% (active); with COLO 205 colon, -13.3% (active); in the test with DU-145 prostate it was 45.4%; in the test with K-562 leukemia it was 0.356% (active). Moreover, the growth in the test with MALME-3M melanoma is -4.28% (active); in the test on MDA-MB-231 breast it was 33.5%; in the test on RXF 393 renal it was -77.2% (active); with SF-268 CNS it was 22.3%; in the test on SF-295 CNS, -71.7% (active); in the test on SF-539 CNS, -47.7% (active). The figures for the growth in the test with UACC-257 melanoma and in the test on M14 melanoma were 16% and -60.2% (active), respectively.

As for `CC(C)Sc1nc(-c2ccccc2)c(C#N)c(N2CCOCC2)n1`, the growth in the test on NCI-H23 lung is 65%; in the test with NCI-H226 lung, 55.1%; in the test on NCI-H322M lung, 38.1%; with HOP-62 NSCLC it was 63.7%; in the test with NCI-H460 lung, 42.2%; in the test with HOP-92 NSCLC it was 73.2%. In addition, the growth was 82.5% in the test on NCI-H522 lung; 37.2% in the test with A549/ATCC NSCLC; 11.9% in the test with 786-0 renal; 74% in the test with COLO 205 colon; 83.1% in the test on DU-145 prostate; 62.4% in the test on K-562 leukemia. In addition, the growth is 36.5% in the test on MALME-3M melanoma; 63.7% in the test with MDA-MB-231 breast; 45.7% in the test on RXF 393 renal; 79% in the test on SF-268 CNS; 51.1% in the test with SF-295 CNS; 50.2% in the test with SF-539 CNS. Besides, the growth in the test on UACC-257 melanoma is 97.5%; with M14 melanoma it was 96.9%.

Turning to `O=S(=O)(Oc1ccc(-c2cn3ccoc3n2)cc1)C1CCCCC1`, the growth in the test with NCI-H23 lung was 102%; in the test with NCI-H226 lung it was 86.7%; in the test with NCI-H322M lung, 101%; in the test on HOP-62 NSCLC, 105%; in the test with NCI-H460 lung, 100%; in the test with HOP-92 NSCLC, 99.9%. The growth in the test on NCI-H522 lung was 87.9%; in the test with A549/ATCC NSCLC it was 99.4%; with 786-0 renal, 100%; in the test with COLO 205 colon it was 103%; in the test on DU-145 prostate it was 107%; in the test with K-562 leukemia it was 89.5%. The growth with MALME-3M melanoma was 103%; in the test on MDA-MB-231 breast, 105%; with RXF 393 renal it was 122%; with SF-268 CNS it was 108%; in the test with SF-295 CNS it was 93.8%; with SF-539 CNS, 97%. Further, the growth in the test on UACC-257 melanoma was 106%; with M14 melanoma it was 104%.

As to `O=C(Nc1cccc(Cl)c1)Nc1nc2cc([N+](=O)[O-])ccc2o1`, the growth with NCI-H23 lung was 38.4%; with NCI-H226 lung it was 56.1%; in the test on NCI-H322M lung, 37.4%; in the test on HOP-62 NSCLC it was 58%; with NCI-H460 lung, 26.5%; in the test with HOP-92 NSCLC, -4.19% (active). In addition, the growth in the test with NCI-H522 lung was 18.2%; with A549/ATCC NSCLC it was 44.6%; with 786-0 renal, 44.2%; in the test with COLO 205 colon it was 75.1%; in the test with DU-145 prostate, 52.7%; in the test with K-562 leukemia, 37.8%. Also, the growth in the test on MALME-3M melanoma was 29.7%; in the test on MDA-MB-231 breast, 61.4%; with RXF 393 renal it was 67.4%; with SF-268 CNS, 37.3%; in the test on SF-295 CNS it was 51%; in the test with SF-539 CNS, 59.4%. The results for the growth in the test with UACC-257 melanoma and in the test on M14 melanoma were 54.6% and 39.5%, respectively.

For the compound `C=CCSC1=NC2C(N(CC)C(=O)N2CC)N1/N=C/C=C/c1ccccc1OC` (stereo not given), the growth in the test on NCI-H23 lung is 84%; in the test with NCI-H226 lung it was 78.3%; in the test with NCI-H322M lung, 102%; in the test with HOP-62 NSCLC, 80.7%; with NCI-H460 lung it was 84.3%; in the test with HOP-92 NSCLC it was 68.4%. The growth was 57.2% in the test on NCI-H522 lung; 69.8% with A549/ATCC NSCLC; 98.5% with 786-0 renal; 83.1% in the test with COLO 205 colon; 92.2% with DU-145 prostate; 28% with K-562 leukemia. Moreover, the growth in the test with MALME-3M melanoma was 72.2%; with MDA-MB-231 breast it was 82.5%; in the test on RXF 393 renal, 79.3%; with SF-268 CNS, 89.2%; in the test with SF-295 CNS, 58.5%; in the test with SF-539 CNS, 78.1%. In addition, the growth with UACC-257 melanoma was 83%; with M14 melanoma it was 72.6%.

In the case of `N#C/C(=C\c1ccc(-c2ccc(Cl)cc2)o1)C(=O)Nc1ncc(Cc2ccc(Br)cc2)s1`, the growth in the test with NCI-H23 lung is -30.6% (active); in the test on NCI-H226 lung, 40.3%; with NCI-H322M lung it was 19.1%; in the test with HOP-62 NSCLC, 5.97% (active); with NCI-H460 lung it was -78.1% (active); with HOP-92 NSCLC, 8.49% (active). In addition, the growth was 4.79% (active) with NCI-H522 lung; -53% (active) in the test on A549/ATCC NSCLC; 23.4% in the test on 786-0 renal; 41.1% in the test with COLO 205 colon; 9.81% (active) in the test on DU-145 prostate; 42.7% with K-562 leukemia. Also, the growth is -34.1% (active) with MALME-3M melanoma; 3.41% (active) in the test with MDA-MB-231 breast; 33.1% with RXF 393 renal; 33.2% in the test on SF-268 CNS; -2.23% (active) in the test with SF-295 CNS; 1.63% (active) with SF-539 CNS. Further, the growth with UACC-257 melanoma is 46.6%; in the test with M14 melanoma, 10.2%.

Consider `CC(=C(c1ccc(OCCN(C)C)cc1)c1ccc(OCCN(C)C)cc1)c1ccc(Cl)cc1`, for which the growth in the test with NCI-H23 lung is 29.5%; with NCI-H226 lung it was -11.9% (active); in the test on NCI-H322M lung it was -3.42% (active); with HOP-62 NSCLC, -57.8% (active); in the test with NCI-H460 lung, -71.9% (active); with HOP-92 NSCLC, -9.45% (active). The growth is -64.5% (active) in the test with NCI-H522 lung; -65% (active) in the test with A549/ATCC NSCLC; -67.5% (active) with 786-0 renal; -50% (active) in the test on COLO 205 colon; -73.6% (active) in the test with DU-145 prostate; -9.65% (active) in the test with K-562 leukemia. Also, the growth is -79.9% (active) with MALME-3M melanoma; -75.4% (active) with MDA-MB-231 breast; -86.6% (active) in the test with RXF 393 renal; -47.7% (active) in the test on SF-268 CNS; -78.1% (active) in the test with SF-295 CNS; -83% (active) in the test with SF-539 CNS. In addition, the growth is -69.6% (active) with UACC-257 melanoma and -63.5% (active) in the test on M14 melanoma.

For `CCCCCCCCCCCC(=O)NC(C)(C)C(=O)N1CCCC1C(=O)NC(C)(C)C(=O)NC(C)(C)C(=O)N1CCCC1C(=O)NC(C)(C)C(=O)NC(C)(C)C(=O)N1CCCC1C(=O)NC(C)C(=O)NCCC(=O)NC(C)C(=O)NC(C)(C)C(=O)NC(C)(C)C(=O)NC(C)(C)C(=O)NCCC(=O)NC(C)(C)C(=O)NC(C)(C)C(=O)NC(C)(C)C(=O)NC(C)C(=O)NCCC(=O)O` (stereo not given), the growth in the test with NCI-H23 lung is -92.9% (active); with NCI-H226 lung, -61.8% (active); with NCI-H322M lung, -99.6% (active); with HOP-62 NSCLC it was -93.3% (active); in the test with NCI-H460 lung it was -79.7% (active); in the test with HOP-92 NSCLC, -96% (active). Moreover, the growth in the test on NCI-H522 lung was -89.8% (active); in the test on A549/ATCC NSCLC, -77.9% (active); with 786-0 renal it was -96.3% (active); in the test on COLO 205 colon, -89.2% (active); with DU-145 prostate, -99.4% (active); in the test on K-562 leukemia, -65.4% (active). The growth was -89.4% (active) in the test with MALME-3M melanoma; -87.5% (active) in the test on MDA-MB-231 breast; -94.5% (active) in the test on RXF 393 renal; -60.6% (active) in the test with SF-268 CNS; -97.1% (active) with SF-295 CNS; -92% (active) with SF-539 CNS. The figures for the growth in the test on UACC-257 melanoma and with M14 melanoma were -91.8% (active) and -97.3% (active), respectively.
